# Measured values as given in the supplement of paper PMC8728848.
# The sample as a whole holds a higher share of the strongest signals than the screen did.
# B1: ArathEULS3 TAP (Arabidopsis thaliana) (protein)
# chain: IDENLYFQGGSMDEKTTGWRGGHVVEGLAGELEQLRARLEHHPQGQREPGGGGSLEITSLYKKAGFMEHHHQHHRHHQRDDGEDDRQSFGVPPPHVDAPPQPHGLYQSQPHFDPYAPTPQAPAPYRSETQFEPHAPPPYRSEPYFETPAPPPSFGHVSHVGHQSPNESYPPEHHRYGGYQQPSNSLLESHGDHSGVTHVAHHSSNQPQSSSGVYHKPDENRLPDNLAGLAGRATVKVYSKAEPNYNLTIRDGKVILAPADPSDEAQHWYKDEKYSTKVKDADGHPCFALVNKATGEAMKHSVGATHPVHLIRYVPDKLDESVLWTESKDFGDGYRTIRMVNNTRLNVDAYHGDSKSGGVRDGTTIVLWDWNKGDNQLWKIFPF
# Key:
# Test in all cases: glycan array binding signal (z-score within array); higher = stronger binding
# Settings in all cases: glycan notation: IUPAC condensed, linker removed
# Fuc(a1-2)Gal(b1-3)GlcNAc = target: Fuc(a1-2)Gal(b1-3)GlcNAc
# In short: (§1)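 The Consortium for Functional Glycomics database supplied 3228 glycan arrays, of which those lacking an available protein sequence were dropped. The binding signal, a within-array Z-score, was averaged across arrays of the same protein sequence and across linkers. Negative scores can be read as non-binding.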
# [1] = target: Fuc(a1-2)Gal(b1-3)GlcNAc(b1-3)Gal(b1-4)Glc
# In short: as §1
# [2] = target: Fuc(a1-2)Gal(b1-4)GlcNAc(b1-3)Gal(b1-4)GlcNAc(b1-2)Man(a1-3)[Fuc(a1-2)Gal(b1-4)GlcNAc(b1-3)Gal(b1-4)GlcNAc(b1-2)Man(a1-6)]Man(b1-4)GlcNAc(b1-4)GlcNAc
# In short: as §1
# [3] = target: Fuc(a1-2)Gal(b1-4)[Fuc(a1-3)]GlcNAc(b1-2)Man(a1-3)[Fuc(a1-2)Gal(b1-4)[Fuc(a1-3)]GlcNAc(b1-2)Man(a1-6)]Man(b1-4)GlcNAc(b1-4)[Fuc(a1-6)]GlcNAc
# In short: as §1
# [4] = target: Fuc(a1-2)Gal(b1-4)[Fuc(a1-3)]GlcNAc(b1-3)Gal(b1-4)[Fuc(a1-3)]GlcNAc
# In short: as §1
# [5] = target: Fuc(a1-2)Gal(b1-4)[Fuc(a1-3)]GlcNAc(b1-3)GalNAc
# In short: as §1
# [6] = target: Fuc(a1-2)Gal6S(b1-3)GlcNAc6S
# In short: as §1
# Fuc(a1-2)Gal6S(b1-4)Glc = target: Fuc(a1-2)Gal6S(b1-4)Glc
# In short: as §1
# [7] = target: Fuc(a1-2)[Gal(a1-3)]Gal(b1-4)GlcNAc(b1-2)Man(a1-3)[Fuc(a1-2)[Gal(a1-3)]Gal(b1-4)GlcNAc(b1-2)Man(a1-6)]Man(b1-4)GlcNAc(b1-4)GlcNAc
# In short: as §1
# [8] = target: Fuc(a1-2)[GalNAc(a1-3)]Gal(b1-4)GlcNAc(b1-2)Man
# In short: as §1
# [9] = target: Fuc(a1-3)[Gal(b1-4)]GlcNAc(b1-2)Man(a1-3)[Fuc(a1-3)[Gal(b1-4)]GlcNAc(b1-2)Man(a1-6)]Man(b1-4)GlcNAc(b1-4)GlcNAc
# In short: as §1
# [10] = target: Fuc(a1-3)[Gal(b1-4)]GlcNAc6S
# In short: as §1
# [11] = target: Fuc(a1-3)[Gal3S(b1-4)]GlcNAc6S
# In short: as §1
# Gal(a1-3)Gal = target: Gal(a1-3)Gal
# In short: as §1
# [12] = target: Gal(a1-3)Gal(b1-3)GlcNAc(b1-3)GalNAc
# In short: as §1
# Gal(a1-3)GalNAc = target: Gal(a1-3)GalNAc
# In short: as §1
# [13] = target: Gal(a1-3)[Gal(a1-4)]Gal(b1-4)GlcNAc
# In short: as §1
# [14] = target: Gal(b1-3)GalNAc(b1-3)Gal(a1-4)Gal(b1-4)Glc
# In short: as §1
# [15] = target: Gal(b1-3)GlcNAc(a1-6)Gal(b1-4)GlcNAc
# In short: as §1
# [16] = target: Gal(b1-3)[Fuc(a1-4)]GlcNAc(b1-3)Gal(b1-3)[Fuc(a1-4)]GlcNAc
# In short: as §1
# [17] = target: Gal(b1-4)GlcNAc(b1-2)[Gal(b1-4)GlcNAc(b1-6)]Man(a1-6)[Gal(b1-4)GlcNAc(b1-2)Man(a1-3)]Man(b1-4)GlcNAc(b1-4)[Fuc(a1-6)]GlcNAc
# In short: as §1
# [18] = target: Gal(b1-4)GlcNAc(b1-3)Gal(b1-3)GlcNAc
# In short: as §1
# [19] = target: Gal(b1-4)GlcNAc(b1-3)Gal(b1-4)Glc
# In short: as §1
# [20] = target: Gal(b1-4)GlcNAc(b1-3)Gal(b1-4)GlcNAc(b1-3)Gal(b1-4)GlcNAc
# In short: as §1
# [21] = target: Gal(b1-4)GlcNAc(b1-6)Gal(b1-4)GlcNAc
# In short: as §1
# [22] = target: Gal(b1-4)GlcNAc(b1-6)GalNAc
# In short: as §1
# Gal3S(b1-3)GlcNAc = target: Gal3S(b1-3)GlcNAc
# In short: as §1
# Gal3S(b1-4)Glc = target: Gal3S(b1-4)Glc
# In short: as §1
# Gal3S4S(b1-4)GlcNAc = target: Gal3S4S(b1-4)GlcNAc
# In short: as §1
# Gal4S(b1-4)GlcNAc = target: Gal4S(b1-4)GlcNAc
# In short: as §1
# GlcA(b1-3)GlcNAc = target: GlcA(b1-3)GlcNAc
# In short: as §1
# [23] = target: GlcNAc(a1-4)Gal(b1-4)GlcNAc(b1-3)Gal(b1-4)GlcNAc(b1-3)Gal(b1-4)GlcNAc
# In short: as §1
# [24] = target: GlcNAc(b1-2)Man(a1-3)[GlcNAc(b1-2)Man(a1-6)]Man(b1-4)GlcNAc(b1-4)[Fuc(a1-6)]GlcNAc
# In short: as §1
# [25] = target: GlcNAc(b1-2)[GlcNAc(b1-4)]Man(a1-3)[GlcNAc(b1-4)][GlcNAc(b1-2)[GlcNAc(b1-6)]Man(a1-6)]Man(b1-4)GlcNAc(b1-4)[Fuc(a1-6)]GlcNAc
# In short: as §1
# [26] = target: GlcNAc(b1-3)Gal(b1-4)GlcNAc
# In short: as §1
# [27] = target: GlcNAc(b1-3)Gal(b1-4)GlcNAc(b1-2)Man(a1-3)[GlcNAc(b1-3)Gal(b1-4)GlcNAc(b1-2)Man(a1-6)]Man(b1-4)GlcNAc(b1-4)GlcNAc
# In short: as §1
binder,measurement,setting,value
B1,glycan array binding signal (z-score),Fuc(a1-2)Gal(b1-3)GlcNAc,0.613
same,glycan array binding signal (z-score),[1],-0.174
same,glycan array binding signal (z-score),[2],2.35
same,glycan array binding signal (z-score),[3],1.46
same,glycan array binding signal (z-score),[4],0.109
same,glycan array binding signal (z-score),[5],-0.688
same,glycan array binding signal (z-score),[6],-0.204
same,glycan array binding signal (z-score),Fuc(a1-2)Gal6S(b1-4)Glc,1.85
same,glycan array binding signal (z-score),[7],-0.837
same,glycan array binding signal (z-score),[8],0.256
same,glycan array binding signal (z-score),[9],-0.853
same,glycan array binding signal (z-score),[10],2.6
same,glycan array binding signal (z-score),[11],0.828
same,glycan array binding signal (z-score),Gal(a1-3)Gal,3.3
same,glycan array binding signal (z-score),[12],0.549
same,glycan array binding signal (z-score),Gal(a1-3)GalNAc,-0.474
same,glycan array binding signal (z-score),[13],2.15
same,glycan array binding signal (z-score),[14],0.136
same,glycan array binding signal (z-score),[15],-0.499
same,glycan array binding signal (z-score),[16],-0.335
same,glycan array binding signal (z-score),[17],0.941
same,glycan array binding signal (z-score),[18],-0.688
same,glycan array binding signal (z-score),[19],-0.967
same,glycan array binding signal (z-score),[20],0.391
same,glycan array binding signal (z-score),[21],1.18
same,glycan array binding signal (z-score),[22],1.1
same,glycan array binding signal (z-score),Gal3S(b1-3)GlcNAc,-0.162
same,glycan array binding signal (z-score),Gal3S(b1-4)Glc,0.159
same,glycan array binding signal (z-score),Gal3S4S(b1-4)GlcNAc,4.33
same,glycan array binding signal (z-score),Gal4S(b1-4)GlcNAc,0.737
same,glycan array binding signal (z-score),GlcA(b1-3)GlcNAc,-0.1
same,glycan array binding signal (z-score),[23],0.236
same,glycan array binding signal (z-score),[24],-0.928
same,glycan array binding signal (z-score),[25],-0.659
same,glycan array binding signal (z-score),[26],-0.59
same,glycan array binding signal (z-score),[27],-0.107
